Measured values from PubChem BioAssay (Tox21).
Results filed as inconclusive are left out. The source made the active and inactive calls. Unless noted, calls follow the shape of the dose curve; as a rule, active = well fitted curve in the direction sought with a large enough effect in the repeat runs; inconclusive = weak or mixed curves; inactive = no such curve, though single readings can be large; an effect the other way counts as inactive or inconclusive.

Experiments:
[1] = target: Thyrotropin receptor (Homo sapiens) (UniProt P16473); experiment: qHTS assay to identify small molecule agonists of the thyroid stimulating hormone receptor (TSHR) signaling pathway (AID 1224843; calls by dose curve; also: nearly all actives have a fitted effect of over 45% in size)
Sequence of Thyrotropin receptor (Homo sapiens) (P16473 whole entry, looked up): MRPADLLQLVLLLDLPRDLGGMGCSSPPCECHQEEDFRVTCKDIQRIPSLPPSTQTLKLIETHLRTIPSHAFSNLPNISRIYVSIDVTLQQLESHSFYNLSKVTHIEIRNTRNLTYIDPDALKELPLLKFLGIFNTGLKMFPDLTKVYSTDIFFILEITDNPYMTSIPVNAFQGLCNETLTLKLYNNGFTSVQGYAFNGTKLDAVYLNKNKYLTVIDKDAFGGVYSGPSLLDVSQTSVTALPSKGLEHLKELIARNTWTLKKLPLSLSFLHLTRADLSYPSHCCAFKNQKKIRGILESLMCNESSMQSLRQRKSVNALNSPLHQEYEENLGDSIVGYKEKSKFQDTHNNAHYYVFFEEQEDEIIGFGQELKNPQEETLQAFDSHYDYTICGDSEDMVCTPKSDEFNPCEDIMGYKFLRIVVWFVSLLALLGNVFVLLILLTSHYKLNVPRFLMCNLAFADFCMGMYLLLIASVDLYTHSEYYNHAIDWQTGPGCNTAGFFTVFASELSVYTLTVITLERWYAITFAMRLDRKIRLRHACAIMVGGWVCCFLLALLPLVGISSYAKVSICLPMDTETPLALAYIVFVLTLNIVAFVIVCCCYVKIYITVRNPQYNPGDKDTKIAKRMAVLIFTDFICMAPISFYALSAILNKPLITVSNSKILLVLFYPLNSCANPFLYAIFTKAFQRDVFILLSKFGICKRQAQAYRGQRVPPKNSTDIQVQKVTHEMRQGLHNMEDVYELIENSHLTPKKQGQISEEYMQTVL
Method in brief: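 Steps: seed 800 TSHR-HEK293 cells per well; add test compound and hold 30 min at ambient temperature; dispense cAMP-d2 then anti-cAMP cryptate; incubate 1 h at ambient; measure fluorescence intensity.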

[2] = qHTS assay to identify small molecule agonists of the hypoxia (HIF-1) signaling pathway - cell viability counter screen (AID 1224844; calls by dose curve; also: nearly all actives have a fitted effect of over 50% in size)
Method in brief: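 ME-180 HRE-bla cells, 2,000/well, 0.5% dialyzed FBS; 5 hr settle, 17 hr compound at 37C/5% CO2; CCF4-AM reporter read first, then CellTiter-Glo luminescence after 30 min RT.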

[3] = qHTS assay to identify small molecule agonists of H2AX (AID 1224845; active = well fitted activation curve with a large enough effect in the signal ratio in the repeat runs, not every such curve was filed as active; the % refers to the signal ratio)
Method in brief: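 Wild-type CHO-K1 cells, plated overnight, exposed 3hr at 37C to 15 concentrations (0.76% DMSO final). Lysed, then HTRF anti-pH2AX (S139) cryptate and anti-H2AX-d2 antibodies, 24 hr room temperature; 665/620 nm emission read.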

[4] = qHTS assay to identify small molecule agonists of the hypoxia (HIF-1) signaling pathway (AID 1224846; active = well fitted activation curve with a large enough effect in the signal ratio in the repeat runs, not every such curve was filed as active; the % refers to the signal ratio)
Method in brief: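 Cell line: CellSensor HRE-bla ME-180; 2,000 cells/well; 0.5% dialyzed FBS; 5 h preincubation; DMSO compound pin transfer; 17 h, 37C, 5% CO2; CCF4-AM added; bla FRET signal scored for activation.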

[5] = qHTS assay to identify small molecule agonists of H2AX - cell viability counter screen (AID 1224847; calls by dose curve; also: top concentration of the series differs between compounds; nearly all actives have a fitted effect of over 30% in size)
Method in brief: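 Cytotoxicity counter screen in wild-type CHO-K1 cells: a 3 hr compound treatment at 37C across 15 concentrations, followed by CellTiter-Glo luminescence to gauge viable cells.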

[6] = qHTS RealTime-Glo MT Cell Viability Assay in HepG2 cells - 24 hour (AID 1224867); also: nearly all actives have a fitted effect of over 50% in size; also: potency is read from the fitted curve at half-maximal effect
Method in brief: (§1)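 Tox21 10K library screened in qHTS format on HepG2 cells carrying RealTime-Glo reagents. Compounds were added after a 5 h preincubation, and the luminescent signal from continuous culture was measured repeatedly during 40 h treatment.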

[7] = qHTS RealTime-Glo MT Cell Viability Assay in HEK293 cells - 32 hour (AID 1224868); also: nearly all actives have a fitted effect of over 50% in size; also: potency is read from the fitted curve at half-maximal effect
Method in brief: (§2)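 Luminescence generated by NanoLuc from substrate produced by living HEK293 cells served as the viability signal. Each value reflects the reading at its stated time point during continuous 40 h compound exposure at 37 C.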

[8] = A CellTox Green Cytotoxicity Assay to monitor cytotoxicity in HEK293 cells - 0 hour (AID 1224869); also: nearly all actives have a fitted effect of over 50% in size
Method in brief: (§3)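 Nonlytic real-time cytotoxicity: HEK293 + CellTox Green reagent plated, 5 h preincubation, pintool compound addition (23 nL in DMSO), 37 C for 40 h, fluorescence measured at successive time points.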

[9] = qHTS RealTime-Glo MT Cell Viability Assay in HepG2 cells - 40 hour (AID 1224870); also: nearly all actives have a fitted effect of over 50% in size
Method in brief: (§4)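 HepG2 cells (600/well) mixed with RealTime-Glo MT reagent, settled 5 h at 37 C/5% CO2 before compound addition. Nonlytic NanoLuc luminescence from viable-cell prosubstrate reduction read repeatedly during 40 h treatment at 37 C.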

[10] = A CellTox Green Cytotoxicity Assay to monitor cytotoxicity in HEK293 cells - 40 hour (AID 1224871); also: nearly all actives have a fitted effect of over 45% in size
Method in brief: as §3

[11] = qHTS RealTime-Glo MT Cell Viability Assay in HEK293 cells - 16 hour (AID 1224872); also: nearly all actives have a fitted effect of over 50% in size; also: potency is read from the fitted curve at half-maximal effect
Method in brief: as §2

[12] = qHTS RealTime-Glo MT Cell Viability Assay in HepG2 cells - 8 hour (AID 1224873); also: nearly all actives have a fitted effect of over 55% in size; also: potency is read from the fitted curve at half-maximal effect
Method in brief: as §4

[13] = qHTS RealTime-Glo MT Cell Viability Assay in HEK293 cells - 40 hour (AID 1224874); details: RealTime-Glo luminescence; max response: hits give low values; also: nearly all actives have a fitted effect of over 50% in size; also: potency is read from the fitted curve at half-maximal effect
Method in brief: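 Cells were seeded together with NanoLuc luciferase and a prosubstrate that viable cells reduce to a luciferase substrate. After a 5 h incubation at 37 C/5% CO2, compounds were added and luminescence was measured repeatedly during 40 h of treatment.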

[14] = A CellTox Green Cytotoxicity Assay to monitor cytotoxicity in HEK293 cells - 24 hour (AID 1224875); also: nearly all actives have a fitted effect of over 45% in size
Method in brief: as §3

[15] = A CellTox Green Cytotoxicity Assay to monitor cytotoxicity in HepG2 cells - 16 hour (AID 1224876); also: nearly all actives have a fitted effect of over 45% in size
Method in brief: (§5)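 Read-out is fluorescence of a cyanine dye excluded from live cells that stains DNA of dead HepG2 cells, with signal proportional to cytotoxicity. Plates were read at 0, 8, 16, 24, 32 and 40 h after compound addition.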

[16] = qHTS RealTime-Glo MT Cell Viability Assay in HepG2 cells - 32 hour (AID 1224877); also: nearly all actives have a fitted effect of over 55% in size
Method in brief: as §1

[17] = A CellTox Green Cytotoxicity Assay to monitor cytotoxicity in HepG2 cells - 24 hour (AID 1224878); also: nearly all actives have a fitted effect of over 45% in size
Method in brief: as §5

[18] = A CellTox Green Cytotoxicity Assay to monitor cytotoxicity in HepG2 cells - 40 hour (AID 1224879); also: nearly all actives have a fitted effect of over 40% in size; also: potency is read from the fitted curve at half-maximal effect
Method in brief: as §5

[19] = qHTS assay to identify small molecule antagonists of the estrogen related receptor (ERR) signaling pathway from Tox21 library (AID 1224848); also: nearly all actives have a fitted effect of over 50% in size
Method in brief: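 Luminescent reporter read-out (ONE-Glo) from NTP's ERR cell line after 18 h treatment at 37 C with DMSO-dissolved Tox21 compounds; cells pre-plated 6 h beforehand at 2,000 per well.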

[20] = qHTS assay to identify small molecule agonists of the estrogen related receptor (ERR) signaling pathway from Tox21 library (AID 1224849; calls by dose curve; also: nearly all actives have a fitted effect of over 15% in size); details: ERR reporter cell line, ONE-Glo luciferase, 18 h; at 92.4 µM (top of the series) unless noted
Method in brief: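 ERR cells, 6 h pre-incubation 37 C/5% CO2; cpd in DMSO pinned; 18 h 37 C; ONE-Glo added, 30 min RT; luminescence read. Agonist mode, qHTS.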
% is scaled to controls: 0 for no effect and ±100 for the full control effect.

O=C(Cn1ccnc1[N+](=O)[O-])NCCO
inactive: Potency [1] | Potency [2] | Potency [3] | outcome [4] | Potency [5] | Potency [6] | Potency [7] | Potency [8] | Potency [9] | Potency [10] | Potency [11] | Potency [12] | max response [13] 4.23% | Potency [14] | Potency [15] | Potency [16] | Potency [17] | Potency [18]

O=C(OC(=O)c1ccccc1)c1ccccc1
inactive: Potency [1] | Potency [2] | Potency [3] | outcome [4] | Potency [5] | Potency [6] | Potency [7] | Potency [8] | Potency [9] | Potency [10] | Potency [11] | Potency [12] | max response [13] 6.21% | Potency [14] | Potency [15] | Potency [17] | Potency [18]

CC1CC(C)C(=O)C1=O (stereo not given)
inactive: Potency [1] | Potency [2] | Potency [3] | outcome [4] | Potency [5] | Potency [6] | Potency [8] | Potency [9] | Potency [10] | Potency [12] | Potency [14] | Potency [15] | Potency [16] | Potency [17] | Potency [18]
active: Potency [7] 13.8 µM | Potency [13] 13.8 µM

C1COC1
inactive: Potency [1] | Potency [2] | Potency [3] | outcome [4] | Potency [5] | Potency [6] | Potency [7] | Potency [8] | Potency [9] | Potency [10] | Potency [11] | Potency [12] | max response [13] 6.53% | Potency [14] | Potency [15] | Potency [16] | Potency [17] | Potency [18]

CCC=CC#N
inactive: Potency [1] | Potency [2] | Potency [3] | outcome [4] | Potency [5] | Potency [6] | Potency [7] | Potency [8] | Potency [9] | Potency [10] | Potency [11] | Potency [12] | max response [13] 10.8% | Potency [14] | Potency [15] | Potency [16] | Potency [17] | Potency [18]

Cc1cc(C)c(N)cc1C
inactive: Potency [1] | Potency [2] | Potency [3] | outcome [4] | Potency [5] | Potency [6] | Potency [7] | Potency [8] | Potency [9] | Potency [10] | Potency [11] | Potency [12] | max response [13] 1.12% | Potency [14] | Potency [15] | Potency [16] | Potency [17] | Potency [18]

CCC(=O)OC
inactive: Potency [1] | Potency [2] | Potency [3] | outcome [4] | Potency [5] | Potency [6] | Potency [7] | Potency [8] | Potency [9] | Potency [10] | Potency [11] | Potency [12] | max response [13] 4.28% | Potency [14] | Potency [15] | Potency [16] | Potency [17] | Potency [18]

CCCCCCCCCCC(=O)O
inactive: Potency [1] | Potency [2] | Potency [3] | outcome [4] | Potency [5] | Potency [6] | Potency [7] | Potency [8] | Potency [9] | Potency [10] | Potency [11] | Potency [12] | max response [13] 3.53% | Potency [14] | Potency [15] | Potency [16] | Potency [17] | Potency [18]

CCOC(=O)c1ccc(OCCN2C[C@H](O)[C@@H](O)[C@H](O)[C@H]2CO)cc1
inactive: Potency [1] | Potency [2] | Potency [3] | outcome [4] | Potency [5] | Potency [6] | Potency [7] | Potency [8] | Potency [9] | Potency [11] | Potency [12] | max response [13] 1.01% | Potency [14] | Potency [15] | Potency [16] | Potency [17] | Potency [18]

CC(C)=CCC/C(C)=C/CC/C(C)=C/CCC(=O)OC/C=C(\C)CCC=C(C)C
inactive: Potency [1] | Potency [2] | Potency [3] | outcome [4] | Potency [19] | activity change, positive = activation [20] -0.27% [at 42.5 µM] | Potency [6] | Potency [7] | Potency [8] | Potency [9] | Potency [10] | Potency [11] | Potency [12] | max response [13] 2.19% | Potency [14] | Potency [15] | Potency [16] | Potency [17] | Potency [18]

CCOc1ccc(Cc2nccc3cc(OCC)c(OCC)cc23)cc1OCC
active: Potency [6] 12 µM | Potency [7] 6.01 µM | Potency [11] 9.52 µM | Potency [12] 12 µM | Potency [13] 5.35 µM | Potency [18] 7.56 µM
inactive: Potency [1] | Potency [2] | Potency [3] | outcome [4] | Potency [8] | Potency [14] | Potency [15] | Potency [17]

O=C(O)CCC(=O)C(=O)O
inactive: Potency [1] | Potency [2] | Potency [3] | Potency [5] | Potency [6] | Potency [7] | Potency [8] | Potency [9] | Potency [10] | Potency [11] | Potency [12] | max response [13] 0.138% | Potency [14] | Potency [15] | Potency [16] | Potency [17] | Potency [18]

C(=C\c1ccccc1)/c1ccccc1
inactive: Potency [1] | Potency [2] | Potency [3] | outcome [4] | Potency [5] | Potency [6] | Potency [7] | Potency [8] | Potency [9] | Potency [11] | Potency [12] | max response [13] 7.61% | Potency [15] | Potency [16] | Potency [17] | Potency [18]

O[C@@H]1CO[C@H]2[C@@H]1OC[C@@H]2O
inactive: Potency [1] | Potency [2] | Potency [3] | outcome [4] | Potency [5] | Potency [6] | Potency [7] | Potency [8] | Potency [9] | Potency [11] | Potency [12] | max response [13] 8.95% | Potency [14] | Potency [15] | Potency [16] | Potency [17] | Potency [18]

CC(CCC(=O)O)C(=O)O (stereo not given)
inactive: Potency [1] | Potency [2] | Potency [3] | Potency [5] | Potency [19] | activity change, positive = activation [20] 3.47% | Potency [6] | Potency [7] | Potency [8] | Potency [9] | Potency [10] | Potency [12] | max response [13] 0% | Potency [14] | Potency [15] | Potency [16] | Potency [17] | Potency [18]
